Compounds without any hit were thinned out: in the full panel of roughly 83,000, 20% have a hit.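 The endpoint reported here, percent growth, reads 100 for growth as untreated, 0 for no net growth and -100 for all cells dead.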 Activity calls are given as the source filed them. Rule for the calls: active = growth percent below 10; inactive = the rest.
These compounds were tested on SK-OV-3 ovarian (assay: NCI-60 one-dose screen, 48 h (100 = growth as untreated, 0 = no growth, -100 = all killed)). Settings: 10 µM unless noted.
`COc1ccc(/C=N\Nc2nc(SCCC(C)C)nc(-c3ccc(OC)cc3)c2C#N)cc1` was tested, and the growth was 56.9% (inactive). `COC1/C=C/OC2(C)Oc3c(C)c(O)c4c(O)c(c(/C=N/Nc5ccc([N+](=O)[O-])cc5[N+](=O)[O-])c(O)c4c3C2=O)NC(=O)C(C)=C/C=C/C(C)C(O)C(C)C(O)C(C)C(OC(C)=O)C1C` (stereo not drawn) was tested, and the growth was 112% (inactive). In the case of `COc1cc(OC)c(NC(=O)c2cc3ccccc3cc2O)cc1Cl`, the growth is reported as 71.6% (inactive). In the case of `CC(C)(C)[Si](C)(C)OC1[C@@H](CNC(=O)NC(=O)NC(N)=O)O[C@@H](n2cnc3c(NC(=O)Nc4ccccc4)ncnc32)[C@H]1O[Si](C)(C)C(C)(C)C` (stereo partly drawn), the growth is reported as 65.4% (inactive). In the case of `COc1ccc(C/C(C)=C(\c2ccc(Cl)cc2)c2ccc(OCCN3CCCCC3)cc2)cc1`, the growth is reported as 103% (inactive). `Cc1ccc(C(=O)c2ccc(CC(=O)N/N=C/c3ccccc3O)n2C)cc1` was tested, and the growth was 90.4% (inactive). For `CCO/C=N/C1=C(C#N)C(c2ccc(Cl)cc2)c2sc3c(F)cccc3c2O1` (stereo not drawn), the growth was 81.9% (inactive). For `CCCCNC(=O)Oc1ccc(/C(=C(/C)Cc2ccc(OC)cc2)c2ccc(OCCN(CC)CC)cc2)cc1`, the growth was 97% (inactive). With `COc1cc2oc(-c3cccc(NC(=O)c4ccccc4)c3)cc(=O)c2c(OC)c1OC` the growth was 104% (inactive).

Each compound was assayed on IGROV1 ovarian in the same assay as above. Settings: 10 µM unless noted.
With `CN1C(=O)/C(=C\c2nc([P+](c3ccccc3)(c3ccccc3)c3ccccc3)c(N3CCOCC3)o2)SC1=S` the growth was 5.71% (active). `COc1ccc2c(c1)c(-c1nc(-c3c[nH]c4ccncc34)cs1)cn2C` was tested, and the growth was -83.8% (active). For `COc1ccc(C(=O)c2cc3c(N)c(C(=O)Nc4ccc(C)cc4)sc3nc2C)cc1`, the growth was 28.6% (inactive). `COc1cc2nc3cc([N+](=O)[O-])ccc3c(NCCNCC(C)O)c2cc1OC` (stereo not drawn) was tested, and the growth was -16.5% (active). With `Cc1sc2nc(NCCc3c[nH]c4ccc(Cl)cc34)[nH]c(=O)c2c1C` the growth was 50.8% (inactive). With `CC/C(=C(/c1ccc(Cl)cc1)c1ccc(OCCN(C)C)cc1)c1ccc(Cl)cc1` the growth was 72.5% (inactive). `CNC(=O)c1[nH]cc(-c2ccc(OC)cc2)c1-c1cc(OC)c2c(c1OC)OCO2` was tested, and the growth was 87.4% (inactive). `C=CCc1c(O)c(C(=O)/C=C/c2ccccc2)c(OC)c2ccoc12` was tested, and the growth was 54.7% (inactive). `COc1ccc(-c2cc(-c3ccc(Cl)cc3)c(C#N)c(=O)n2Cc2ccc(C(=O)Nc3ccccc3N)cc2)cc1` was tested, and the growth was 78.3% (inactive). `COc1ccc(/C=C/C(=O)c2cccc(OCCCCOc3cccc(C(=O)/C=C/c4ccc(OC)c(OC)c4)c3)c2)cc1OC` was tested, and the growth was 75.2% (inactive). For `CCOC(=O)c1ccc(NC(=O)c2nc(-c3cc(OC)c(OC)c(OC)c3)n(-c3ccc(Cl)cc3)n2)cc1`, the growth was 88.9% (inactive). In the case of `Cc1ccc(CNc2ccc3nc(CCC4CCCCC4)[nH]c3c2)cc1`, the growth is reported as 25.6% (inactive). With `CC(=O)c1c(C)nc(SCC(=O)Nc2cccc(O)c2)n1-c1ccc(Cl)cc1` the growth was 99% (inactive). `Cc1ccc2c(c1)=C/C(=C\c1cc(-c3ccccc3)oc1O)C(=O)N=2` was tested, and the growth was 111% (inactive). `O=C(CSc1nnc(-c2cnccn2)n1-c1ccccc1)c1ccc(Cl)cc1` was tested, and the growth was 106% (inactive). In the case of `CCC(=C(c1ccc(OCCN2CCCCC2)cc1)c1ccc(OCCN2CCCCC2)cc1)c1ccc(Cl)cc1`, the growth is reported as -87.9% (active). `O=C(Nc1ccc(Oc2cccc(Cl)c2)c(Cl)c1)c1cnccn1` was tested, and the growth was 27% (inactive). For `CCCNc1nc2ccccc2c2c1S(=O)(=O)c1ccc(Cl)cc1C2=O`, the growth was 24.6% (inactive). In the case of `C=CCOC(=O)Nc1cccn([C@H](Cc2ccccc2)C(=O)NCCC(C)C)c1=O`, the growth is reported as 106% (inactive). `N#Cc1nc(-c2ccc(F)cc2)oc1S(=O)(=O)N1CCCCC1` was tested, and the growth was 59.6% (inactive). For `COc1ccc2cc1Oc1ccc(cc1)C[C@H]1c3c(cc4c(c3Oc3cc5c(cc3OC)CCN(C)[C@@H]5C2)OCO4)CCN1C`, the growth was 44.3% (inactive). `C=C1C(=O)O[C@H]2[C@H]1CC/C(COC(=O)/C=C\C(=O)NCc1ccc(Cn3c(=O)sn(CCI)c3=O)cc1)=C\CC[C@@]1(C)O[C@@H]21` was tested, and the growth was 3.61% (active). For `CCOC(=O)c1c(NC(=O)c2ccc(Cl)cc2)sc2c(CN(C)C)c(O)ccc12`, the growth was 66.1% (inactive). In the case of `CSc1nc(N)c(NS(=O)(=O)c2ccc(C(C)=O)cc2)c(=O)[nH]1`, the growth is reported as 106% (inactive). With `COc1cc2c(c(OC)c1OC)CCC(c1cccc(C(=O)Nc3cccc(Cl)c3)c1)O2` (stereo not drawn) the growth was 63.8% (inactive). For `Cc1nc2sc(C(=O)Nc3cccc4ccccc34)c(N)c2cc1C(O)c1ccccc1` (stereo not drawn), the growth was 14.4% (inactive). In the case of `COc1ccc(C(=O)N2c3ccccc3Sc3ccccc32)c(OC)c1`, the growth is reported as 52.5% (inactive). With `Cc1nc2sc(C(=O)Nc3ccc(Br)cc3)c(N)c2cc1C(O)c1ccccc1` (stereo not drawn) the growth was 75.1% (inactive). With `CNc1nnc2n(-c3ccccc3)c(=O)c3cnn(-c4ccccc4)c3n12` the growth was 94.8% (inactive). In the case of `[O-]/[N+](=C\c1ccc(-n2cc(Cc3ccccc3Cc3cn(-c4ccc(/C=[N+](/[O-])c5ccccc5)cc4)nn3)nn2)cc1)c1ccccc1`, the growth is reported as 95.4% (inactive). In the case of `COc1ccc(/C=N\Nc2nc(SCCC(C)C)nc(-c3ccc(OC)cc3)c2C#N)cc1`, the growth is reported as 34.5% (inactive). In the case of `COC1/C=C/OC2(C)Oc3c(C)c(O)c4c(O)c(c(/C=N/Nc5ccc([N+](=O)[O-])cc5[N+](=O)[O-])c(O)c4c3C2=O)NC(=O)C(C)=C/C=C/C(C)C(O)C(C)C(O)C(C)C(OC(C)=O)C1C` (stereo not drawn), the growth is reported as 28.5% (inactive). `COc1cc(OC)c(NC(=O)c2cc3ccccc3cc2O)cc1Cl` was tested, and the growth was 1.6% (active). For `CC(C)(C)[Si](C)(C)OC1[C@@H](CNC(=O)NC(=O)NC(N)=O)O[C@@H](n2cnc3c(NC(=O)Nc4ccccc4)ncnc32)[C@H]1O[Si](C)(C)C(C)(C)C` (stereo partly drawn), the growth was 78.4% (inactive). For `COc1ccc(C/C(C)=C(\c2ccc(Cl)cc2)c2ccc(OCCN3CCCCC3)cc2)cc1`, the growth was 99.9% (inactive). `Cc1ccc(C(=O)c2ccc(CC(=O)N/N=C/c3ccccc3O)n2C)cc1` was tested, and the growth was 80.9% (inactive). For `CCO/C=N/C1=C(C#N)C(c2ccc(Cl)cc2)c2sc3c(F)cccc3c2O1` (stereo not drawn), the growth was 60.7% (inactive). With `CCCCNC(=O)Oc1ccc(/C(=C(/C)Cc2ccc(OC)cc2)c2ccc(OCCN(CC)CC)cc2)cc1` the growth was 93.7% (inactive). `COc1cc2oc(-c3cccc(NC(=O)c4ccccc4)c3)cc(=O)c2c(OC)c1OC` was tested, and the growth was 78.4% (inactive).

From PubChem BioAssay (NCI)
